Hits are enriched below; roughly 3.4% of the tested compounds scored in any of these assays.
ADAM10 inh: inhibits human ADAM10; O14672; recombinant ADAM10, EDANS/DABCYL FRET peptide cleavage, 3 h; inhibition, % at 7 µM; actives 0.62% (n = 370,000);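 active = inhibition above a per-campaign cutoff equal to the mean of compounds falling between control-based bounds plus 3 SD, cut at about 20% in these data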;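 also: 0% = DMSO wells while the 100% control is not disclosed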
sPLA2-III inh: Blocks human group III sPLA2 activity. Q9NZ20. AID 743126. actives 0.56% (n = 370,000). inhibition, % at 12.2 µM. QFRET BODIPY PC-A2 liposome hydrolysis, fluorescence;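 active = inhibition above mean plus 3 SD of compounds lying within the high and low control bounds, cut at about 19% in these data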;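 also: 0% = median of test compound wells and 100% = no enzyme DMSO wells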
PLCg1 inh: blocks human PLC-gamma1 enzyme activity; P19174; purified PLC-gamma1, fluorogenic substrate, fluorescence; inhibition, % at 12.2 µM; actives 0.84% (n = 370,000); AID 720700; in the data active = inhibition above about 9.5%
PLCb3 inh: PLC-beta3 (human) inhibition, primary screen; inhibition, % at 12.2 µM; Q01970; AID 720704; actives 0.18% (n = 370,000); Purified PLC-beta3, fluorogenic substrate, fluorescence;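 also: 0% = median of compound wells on plate and 100% = full blocker control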
KLK7 zymogen act: activators of human kallikrein-7 zymogen. actives 0.9% (n = 370,000). P49862. AID 652039. purified proKLK7, EDANS-DABCYL substrate fluorescence; 100% is mature enzyme control, 0% vehicle. activation, % at 7 µM;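 active = activation above the mean of all tested compounds plus 3 SD, computed per campaign excluding outliers beyond control limits, cut at about 13% in these data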
ADAM17 inh: inhibitors of human ADAM17 | P78536 | recombinant ADAM17, EDANS/DABCYL FRET peptide cleavage | inhibition, % at 6.95 µM | actives 0.83% (n = 370,000) | AID 720648;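 active = inhibition above the mean of compounds lying between control limits plus 3 SD, set per campaign, cut at about 8.5% in these data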;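 also: 0% = DMSO-only wells as the low control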
Target sequence (P78536 215-824 limits assumed): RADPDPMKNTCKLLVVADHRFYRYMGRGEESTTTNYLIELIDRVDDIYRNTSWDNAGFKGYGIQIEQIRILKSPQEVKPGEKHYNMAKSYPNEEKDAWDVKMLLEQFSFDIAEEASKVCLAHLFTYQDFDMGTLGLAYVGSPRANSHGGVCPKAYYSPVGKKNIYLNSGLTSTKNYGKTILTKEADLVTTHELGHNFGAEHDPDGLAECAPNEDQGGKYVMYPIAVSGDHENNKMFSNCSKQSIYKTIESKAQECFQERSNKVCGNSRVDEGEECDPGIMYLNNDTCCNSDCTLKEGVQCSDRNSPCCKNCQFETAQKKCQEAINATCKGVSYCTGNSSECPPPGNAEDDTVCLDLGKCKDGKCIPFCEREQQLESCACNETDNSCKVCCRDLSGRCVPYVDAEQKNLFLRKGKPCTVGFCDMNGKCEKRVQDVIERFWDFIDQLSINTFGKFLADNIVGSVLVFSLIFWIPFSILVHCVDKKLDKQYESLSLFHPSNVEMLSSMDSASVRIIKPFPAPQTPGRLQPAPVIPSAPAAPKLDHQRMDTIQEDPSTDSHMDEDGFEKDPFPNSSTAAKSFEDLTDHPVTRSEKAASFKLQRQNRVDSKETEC
PLCgamma1 ctr: counter-screen for PLC-beta3 inhibitors: inhibitors of human PLC-gamma1. shares compounds with PLCg1 inh. purified PLC-gamma1, fluorogenic substrate, fluorescence. inhibition, % at 12.3 µM. actives 3.1% (n = 3,300). AID 743258; in the data active = inhibition above about 9.5%
PLCbeta3 conf: confirmation of human PLC-beta3 inhibitors. actives 1% (n = 3,300). inhibition, % at 12.3 µM. shares compounds with PLCg1 inh. AID 743261. purified PLC-beta3, fluorogenic substrate fluorescence
* hit, by the source's call; nt = no result given. Rule as the data show it, unless noted: active = inhibition above about 11%; inactive = the rest.

SMILES	ADAM10 inh	sPLA2-III inh	PLCg1 inh	PLCb3 inh	KLK7 zymogen act	ADAM17 inh	PLCgamma1 ctr	PLCbeta3 conf
Cc1ccc2nc(CN(C)C(=O)[C@@H](Cc3ccccc3)NC(=O)[C@H]3O[C@@H](n4cnc(C(N)=O)n4)[C@H](O)[C@@H]3O)[nH]c2c1	-7.4	-11.3	0.2	-1.1	0.8	1.6	nt	nt
C(=C\c1ccccc1)/CSc1nnc(Cc2cccs2)n1-c1ccccc1	1.2	-4.0	-2.2	-5.0	0.7	3.0	nt	nt
CCOc1ccc(CCNC(=O)COC(=O)c2oc3ccccc3c2COC)cc1OCC	6.3	2.1	14.0*	-4.5	-0.3	3.6	4.7	2.3
O=C(O)C(Cc1ccccc1)n1cnnn1 (centres undefined)	4.8	6.2	10.1*	5.4	-0.1	3.5	-5.5	-2.2
Cc1cccc(S(=O)(=O)N2CCCc3ccccc32)c1	3.1	1.0	9.6*	-6.5	-0.1	-1.2	-1.9	3.8
CN(C)c1nc(Oc2ccc(=O)n(-c3ccccc3)n2)nc(N2CCOCC2)n1	1.9	-1.8	12.7*	-1.8	-0.4	-3.7	-5.9	-0.1
CC1=C(c2ccccc2)C(O)(c2ccccc2)C(C)C1=O (centres undefined)	2.8	-1.1	14.1*	4.8	-0.1	3.4	-2.1	-1.8
O=C(O)c1cccc2cccc(-c3c4ccc(=O)c(O)c-4oc4c(O)c(O)ccc34)c12	-28.1	9.3	39.0*	-6.4	18.8*	-6.1	27.7*	-5.9
O=C(NCCc1nccs1)C1CCC(=O)N(Cc2cccc(C(F)(F)F)c2)C1 (centres undefined)	-4.5	6.2	13.0*	3.5	-0.3	3.7	-6.3	-1.4
COc1ccc(S(=O)(=O)N2CCCc3nc(-c4ccc(F)cc4)ccc32)cc1	-5.1	-1.1	4.2	3.6	0.0	-0.7	nt	nt
CC1(C(=O)Nc2ccc(F)cc2F)CCN1C(=O)Cc1ccccc1 (centres undefined)	2.4	2.8	10.8*	4.0	-0.2	4.8	-3.3	-0.2
CCOc1cccc(C2c3c(oc4ccccc4c3=O)C(=O)N2c2ccccn2)c1 (centres undefined)	-11.1	-2.1	-9.8	-12.2	0.5	-2.2	nt	nt
COc1ccc(/C=C2\SC(=S)N(CCCC(=O)NNC(=O)c3ccccc3O)C2=O)cc1	-0.9	15.5	4.8	1.3	-0.3	-0.1	nt	nt
CC1(C)OC2OC(COC(=O)c3ccc([N+](=O)[O-])cc3)C3OC(C)(C)OC3C2O1 (centres undefined)	-0.5	-3.7	10.6*	5.2	0.1	1.7	-1.3	1.4
C=CCn1c(SCC(=O)N2CC(=O)Nc3ccccc32)nc2scc(-c3ccccc3)c2c1=O	11.2	-9.1	4.1	-0.7	-1.6	4.3	nt	nt
Cc1ccc(/C=C2/C(=O)c3ccc(C(=O)O)cc3C2=O)o1	0.2	-4.3	18.9*	-5.4	0.1	-0.4	-2.6	-13.1
Cc1cccc(N2CCN(S(=O)(=O)c3c(C)[nH]c(C)c3C(=O)N3CCCC3)CC2C)c1 (centres undefined)	-7.5	0.0	-0.3	-1.3	0.2	-3.4	nt	nt
COCCN(CCOC)C(=O)[C@H](CCc1ccccc1)NC(=O)[C@H]1O[C@@H](n2cnc3c(N)ncnc32)[C@H](O)[C@@H]1O	-12.1	6.3	1.2	0.8	0.3	-5.7	nt	nt
Cc1nn(-c2cc(C(F)(F)F)ccc2Cl)c2nc(C(F)(F)F)[nH]c(=O)c12	6.2	-3.3	4.0	11.7*	0.3	5.4	-2.1	-6.3
Cc1c(CN2CCN(c3ncc(Cc4ccccc4)cn3)CC2)c(=O)n(-c2ccccc2)n1C	-15.2	-7.1	0.0	5.0	0.6	-2.9	nt	nt
O=[N+]([O-])c1cccnc1N1CCCCC1	-5.9	5.6	-4.1	-1.1	-0.2	-3.8	nt	nt
Cc1cccnc1NC(=O)Nc1cccc(C(F)(F)F)c1	5.7	-0.2	10.3*	3.1	0.6	3.0	-5.2	-4.7
COc1ccc(OC)c(CN2CCN(C(=O)c3cccc(S(=O)(=O)Nc4ccc(F)cc4)c3)CC2)c1	7.3	-22.2	1.3	-1.2	0.2	4.9	nt	nt
CCN(C(=O)COC(=O)c1ccc(OCc2c(C)noc2C)cc1)c1ccccc1	6.4	-11.0	14.0*	2.5	0.1	2.5	-1.2	-0.1
O=C(Nc1cccc(Cl)c1)Nc1ccc2nccnc2c1	-30.8	-17.1	-48.4	-85.0	0.2	-11.4	nt	nt
SMILES	ADAM10 inh	sPLA2-III inh	PLCg1 inh	PLCb3 inh	KLK7 zymogen act	ADAM17 inh	PLCgamma1 ctr	PLCbeta3 conf
O=C(O)c1ccc2c(c1)C(=O)/C(=C\c1ccco1)C2=O	6.9	1.2	36.2*	4.9	1.1	-19.3	22.7*	-9.1
Cc1ccc(NC(=O)COC(=O)c2cc(-c3cccs3)nn2-c2ccccc2)cc1[N+](=O)[O-]	5.7	3.1	10.7*	4.2	0.5	4.4	-3.9	-6.2
Cn1c(SCC(=O)NCC2CCCO2)nnc1-c1ccc(S(=O)(=O)N2CCCC2)cc1 (centres undefined)	10.1	-5.8	9.8*	-1.4	0.2	3.0	-8.5	-3.5
Cc1ccc(CN2CCC[C@]3(N[C@H](c4ccc(C)cc4)[C@@H]4C(=O)N(Cc5ccccc5)C(=O)[C@@H]43)C2=O)cc1	18.1	-9.5	9.9*	7.5	0.5	7.8	-2.4	0.6
CC(Sc1nnc(C2CC2)n1N)C(=O)NC1CCCCC1C (centres undefined)	6.9	0.0	9.9*	2.6	0.2	-1.5	-3.7	1.2
CN1CC=C(c2ccc(C(F)(F)F)cc2)N(c2ccccc2)C1=O	2.5	-36.7	0.7	-3.4	-0.8	-2.1	nt	nt
C=CCn1c(SCCN2C(=O)c3ccccc3C2=O)nc2scc(-c3ccc(F)cc3)c2c1=O	12.9	4.9	12.7*	6.3	-0.6	6.5	-3.9	-2.3
O/N=C(/c1ccccc1)c1cc2cc(Br)cc(Br)c2o1	8.4	2.0	11.8*	1.5	0.1	8.6	-4.1	-7.8
Nc1cc(=O)[nH]c(SCc2cccc(Cl)c2)n1	2.2	7.4	10.0*	10.3	-0.8	6.3	2.0	3.3
CCCCC(=O)Nc1ccccc1Oc1ccccc1	-4.1	2.6	2.3	0.4	0.2	-0.2	nt	nt
N#Cc1sc2nc(N3CCCCC3)c3c(c2c1N)CCCC3	-42.9	13.2	-66.9	-83.7	-0.3	-15.5	nt	nt
COc1ccccc1N1CCN(C(=O)CCC(=O)N2CCN(c3ccc(F)cc3)CC2)CC1	-4.3	12.2	0.5	1.8	0.0	-8.4	nt	nt
O=C(c1ccc2snnc2c1)N1CCN(c2ccccn2)CC1	4.7	13.4	14.9*	6.2	0.1	6.4	-5.4	0.0
CSCCC(NC(=O)c1ccccc1Br)C(=O)N1CCN(C/C=C/c2ccccc2)CC1 (centres undefined)	-3.9	-5.4	-3.4	-5.0	-0.6	-4.5	nt	nt

Screens deposited in PubChem BioAssay by The Scripps Research Institute Molecular Screening Center.
